Reference: PubChem BioAssay

Key:
[1] = system: Botulinum neurotoxin type F light chain protease (Clostridium botulinum); experiment: Botulinum neurotoxin type F light chain protease inhibition, multiplex microsphere flow cytometry, validation set (AID 588459); settings: multiplex microsphere protease substrate cleavage assay, at 10 µM, hits give high values
[2] = target: Botulinum neurotoxin type A (Clostridium botulinum) (UniProt P0DPI0); experiment: BoNT/A light chain protease inhibitors, biochemical, multiplex microsphere flow cytometry, validation set (AID 588460); settings: at 10 µM, hits give high values
[3] = target: Lethal factor (Bacillus anthracis) (UniProt P15917); experiment: Lethal factor protease inhibitors, Bacillus anthracis, multiplex microsphere cleavage assay, validation set (AID 588461); settings: flow cytometry, at 10 µM, hits give high values

Measured: inhibition

Lethal factor (Bacillus anthracis), sequence (P15917 whole entry, looked up): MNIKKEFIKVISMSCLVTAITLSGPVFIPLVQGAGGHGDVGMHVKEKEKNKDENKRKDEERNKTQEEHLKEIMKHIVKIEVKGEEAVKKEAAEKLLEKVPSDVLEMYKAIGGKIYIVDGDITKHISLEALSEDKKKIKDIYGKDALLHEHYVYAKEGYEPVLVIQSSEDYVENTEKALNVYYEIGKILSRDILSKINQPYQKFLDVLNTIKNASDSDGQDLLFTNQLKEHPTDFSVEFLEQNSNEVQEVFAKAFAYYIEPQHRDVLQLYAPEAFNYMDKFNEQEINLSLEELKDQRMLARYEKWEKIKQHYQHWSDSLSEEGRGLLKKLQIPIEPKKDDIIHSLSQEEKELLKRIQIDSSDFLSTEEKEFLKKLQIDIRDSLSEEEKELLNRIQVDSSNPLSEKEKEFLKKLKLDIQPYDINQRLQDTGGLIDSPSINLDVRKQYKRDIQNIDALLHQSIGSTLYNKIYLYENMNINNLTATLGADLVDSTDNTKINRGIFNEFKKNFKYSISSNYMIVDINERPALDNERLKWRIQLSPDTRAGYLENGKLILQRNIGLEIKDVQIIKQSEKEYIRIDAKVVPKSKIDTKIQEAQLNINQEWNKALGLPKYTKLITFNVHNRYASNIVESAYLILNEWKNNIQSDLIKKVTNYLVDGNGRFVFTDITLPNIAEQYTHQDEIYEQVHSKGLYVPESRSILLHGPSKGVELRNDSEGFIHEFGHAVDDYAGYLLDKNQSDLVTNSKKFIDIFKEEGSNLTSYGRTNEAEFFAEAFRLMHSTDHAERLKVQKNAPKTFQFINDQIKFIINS
Botulinum neurotoxin type A (Clostridium botulinum), sequence (P0DPI0 whole entry, looked up): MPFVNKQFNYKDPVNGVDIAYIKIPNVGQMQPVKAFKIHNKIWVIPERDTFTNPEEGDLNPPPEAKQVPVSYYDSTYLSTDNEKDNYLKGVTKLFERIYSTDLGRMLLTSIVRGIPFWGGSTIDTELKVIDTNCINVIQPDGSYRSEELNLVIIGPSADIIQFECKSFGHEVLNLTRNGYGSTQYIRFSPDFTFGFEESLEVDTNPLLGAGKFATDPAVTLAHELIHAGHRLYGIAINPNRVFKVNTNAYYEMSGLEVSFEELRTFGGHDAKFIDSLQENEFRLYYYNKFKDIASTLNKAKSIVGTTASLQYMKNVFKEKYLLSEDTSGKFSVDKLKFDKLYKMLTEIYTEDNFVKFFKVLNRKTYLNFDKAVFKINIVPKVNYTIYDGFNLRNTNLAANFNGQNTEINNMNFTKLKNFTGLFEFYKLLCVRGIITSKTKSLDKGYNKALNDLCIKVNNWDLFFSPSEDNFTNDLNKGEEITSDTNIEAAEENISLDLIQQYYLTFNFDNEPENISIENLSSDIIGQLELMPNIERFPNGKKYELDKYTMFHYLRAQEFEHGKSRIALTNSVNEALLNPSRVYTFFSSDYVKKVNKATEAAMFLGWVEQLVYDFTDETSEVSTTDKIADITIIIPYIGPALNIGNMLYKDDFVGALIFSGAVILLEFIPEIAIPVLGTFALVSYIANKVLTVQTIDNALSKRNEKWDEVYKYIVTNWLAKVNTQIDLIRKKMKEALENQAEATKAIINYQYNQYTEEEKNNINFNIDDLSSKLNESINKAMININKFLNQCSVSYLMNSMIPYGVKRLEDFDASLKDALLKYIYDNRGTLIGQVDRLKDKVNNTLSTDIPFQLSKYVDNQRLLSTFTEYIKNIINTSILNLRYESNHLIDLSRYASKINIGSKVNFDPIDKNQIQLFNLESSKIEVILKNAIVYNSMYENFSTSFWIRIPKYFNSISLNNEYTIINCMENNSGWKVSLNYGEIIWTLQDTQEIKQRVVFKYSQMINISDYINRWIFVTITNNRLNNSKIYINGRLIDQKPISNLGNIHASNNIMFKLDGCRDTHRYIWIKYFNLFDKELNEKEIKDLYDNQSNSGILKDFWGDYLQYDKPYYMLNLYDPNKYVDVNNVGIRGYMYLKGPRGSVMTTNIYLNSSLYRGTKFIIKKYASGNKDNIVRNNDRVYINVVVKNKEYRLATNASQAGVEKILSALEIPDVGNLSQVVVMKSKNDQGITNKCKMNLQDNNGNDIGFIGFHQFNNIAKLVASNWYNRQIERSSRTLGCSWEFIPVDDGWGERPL

COCCOC(=O)C1=C(N)OC2=C(C(=O)CCC2)C1c1cccnc1 (stereo not given)
inactive: [1] -3.2% | [2] 0% | [3] -0.9%

COc1ccc(CCN(C)Cc2nc(Cc3ccc(OC)c(OC)c3)no2)cc1OC
inactive: [1] 1% | [2] -1% | [3] 6.9%

CC(C)Cn1c(=S)[nH]c2cc(C(=O)O)ccc2c1=O
inactive: [1] -4.3% | [2] -0.4% | [3] -0.6%

O=C1c2ccccc2C(=O)N1/N=C/c1ccc(Oc2ccc([N+](=O)[O-])cn2)cc1
inactive: [1] 0.2% | [2] 0.8% | [3] -1.7%

Cc1ccc(NC(=O)CSc2nc(O)c(Cc3ccccc3)c(=O)n2-c2ccccc2)cc1
inactive: [1] -0.8% | [2] -0.6% | [3] 2%

CC(C)(C)C(=O)Nc1cccc(OC(F)(F)C(F)Cl)c1 (stereo not given)
inactive: [1] 3.3% | [2] 0% | [3] -6%

CC1=C/C(=N\N=C2\NC(=O)C(CC(=O)Nc3ccccc3F)S2)CC(C)(C)C1 (stereo not given)
inactive: [1] -1.1% | [2] 0.8% | [3] 2.8%

CC(=O)Oc1cc2oc(=O)cc(C)c2cc1OC(C)=O
inactive: [1] -1.8% | [2] -0.8% | [3] 1.8%

CCOC(=O)C1=C(N)Oc2c(c(=O)[nH]c3ccccc23)C1c1ccccc1 (stereo not given)
inactive: [1] 0.4% | [2] 1.1% | [3] -1.6%

Cc1ccc2[nH]c3c(=O)n(CCCN4CCN(C)CC4)cnc3c2c1
inactive: [1] 7.8% | [2] -1% | [3] -2.5%

O=C(/C=C/c1ccccc1)NC(=O)c1ccccc1O
inactive: [1] -4.2% | [2] -1.7% | [3] -5.7%

CCS(=O)(=O)Nc1cc(OC)c(OC)cc1Cc1nccc2cc(OC)c(OC)cc12
inactive: [1] 0.2% | [2] 0.4% | [3] -0.6%

COc1ccc(/C=C\C(=O)c2c(O)ccc3c(C)cc(=O)oc23)cc1OC
inactive: [1] 1.5% | [2] 0.2% | [3] -2.9%

CC1=NN(C(=O)c2ccc(Br)cc2)C(O)(c2ccccc2)C1 (stereo not given)
inactive: [1] -2.9% | [2] -0.4% | [3] 4.5%

OCCN(CCO)c1ccc2ccccc2c1
inactive: [1] -1.3% | [2] -1.2% | [3] -6.6%

CSCC[C@H](NC(=O)Nc1ccc(C)cc1C)C(=O)O
inactive: [1] -2.1% | [2] 1.4% | [3] 0.5%

Cc1ccc2c(c1)C1OCCC1C1N2C(=O)C2C(C(=O)O)C3C=CC21O3 (stereo not given)
inactive: [1] -1.8% | [2] -0.8% | [3] 5.5%

Cc1ccc(C2CC(=O)C(C=NCCN3CCN(C(=S)Nc4ccccc4)CC3)=C(O)C2)cc1 (stereo not given)
inactive: [1] -0.8% | [2] 0.1% | [3] 5.4%

CC(=O)N1c2ccccc2C(C)=CC1(C)C
inactive: [1] 2.3% | [2] -0.7% | [3] -8.5%

CCOCC(=O)Nc1nc2ccccc2s1
inactive: [1] -2.1% | [2] 1.5% | [3] -0.2%

CN1CCC(=C2c3ccccc3C=Cc3ccccc32)CC1
inactive: [1] -1.3% | [2] -1.2% | [3] -8.4%

COC(=O)C1=C(C)N(C)C(=S)NC1c1ccc(Cl)cc1 (stereo not given)
inactive: [1] -0.7% | [2] -0.5% | [3] -4%

C#C[C@]1(O)CC[C@H]2[C@@H]3CCC4=C(CCC(=O)C4)[C@H]3CC[C@@]21C
inactive: [1] 0.3% | [2] 0.1% | [3] 0.8%

CC1CCN(C(=O)Oc2ccccc2)CC1
inactive: [1] -2.4% | [2] -1.5% | [3] 3.8%

O=Cc1ccc(OC(=O)c2cccnc2)cc1
inactive: [1] 0.2% | [2] -0.7% | [3] -3.8%

Oc1[nH]c2ccccc2c1C1=NCCCC1
inactive: [1] 3.8% | [2] -0.1% | [3] -8.7%

COc1ccc(C(=O)NCC2OCCc3ccccc32)cc1 (stereo not given)
inactive: [1] -0.4% | [2] -0.3% | [3] -8.6%

COc1ccccc1OS(=O)(=O)c1ccc(NC(C)=O)cc1
inactive: [1] -1.9% | [2] 1.2% | [3] 3%

COc1ccc(C(C)=O)c2c1OCCO2
inactive: [1] 2.3% | [2] -2.8% | [3] 0.8%

CC1=CC(=O)c2ccccc2C1=O
inactive: [1] -2.1% | [2] -0.1% | [3] 6.7%
